Test results reported in the supplement of paper PMC7156485.

Assays:
Details in all cases: concentration: 10 µM; 24 h
HCC1569 [1] = test: cell number relative to DMSO (% of DMSO); higher = more cells (less growth inhibition / toxicity)
How it was run: (§1)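 HCC1569 and TDF cells were seeded at 800 per well in 384-well plates in RPMI with 10% FBS and treated with compounds at 10 µM for 24 h at 37 °C, in triplicate. After fixation in 3.7% formaldehyde, cells were stained with a rabbit anti-H1.0 antibody, an AlexaFluor 647 secondary and DAPI, and six fields per well were imaged at ×10. H1.0 nuclear intensity or cell number is given as percent of the plate control, using the median of replicates, with HCC1569 values smoothed for positional effects.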

TDF [2] = test: as above
How it was run: as §1

TDF [3] = test: H1.0 immunofluorescence intensity relative to DMSO (% of DMSO); higher = stronger H1.0 induction, active = 120 or more
How it was run: as §1

HCC1569 [4] = test: H1.0 immunofluorescence intensity relative to DMSO (% of DMSO); higher = stronger H1.0 induction, active = 140 or more
How it was run: as §1
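For H1.0 immunofluorescence intensity relative to DMSO in this document: TDF is a line of transformed human dermal fibroblasts of mesenchymal origin.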
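For cell number relative to DMSO in this document: TDF denotes transformed human dermal fibroblasts of mesenchymal origin.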

| SMILES | cell number (HCC1569 [1]) | cell number (TDF [2]) | H1.0 immunofluorescence intensity (TDF [3]) | H1.0 immunofluorescence intensity (HCC1569 [4]) |
| --- | --- | --- | --- | --- |
| C[N+]1(C)CCc2cc3c(cc2C1C1OC(=O)c2c1ccc1c2OCO1)OCO3.[Br-] (single isomer, unassigned; (-)) [(-)-Bicuculline methbromide, 1(S), 9(R)] | 101 | 104 | 94.2 (inactive) | 96.4 (inactive) |
| CC(=O)[C@H]1CC[C@H]2[C@@H]3CC[C@H]4C[C@](C)(O)CC[C@]4(C)[C@H]3CC[C@]12C [(3alpha,5alpha)-3-hydroxy-3-methylpregnan-20-one] | 105 | 93 | 101 (inactive) | 111 (inactive) |
| O=S1(=O)N(CCN2CC=C(c3c[nH]c4cc(F)ccc34)CC2)c2cccc3c2N1CCC3 | 101 | 107 | 95.4 (inactive) | 102 (inactive) |
| C[N+]1([O-])C2CCC1CC(OC(=O)C(CO)c1ccccc1)C2.Cl (configuration not stated) | 97.9 | 107 | 92.4 (inactive) | 85 (inactive) |
| O=C([O-])Cc1ccccc1.[Na+] [Sodium Phenylacetate] | 96.8 | 103 | 96.8 (inactive) | 100 (inactive) |
| Cl.O=C1CCC2(O)C3Cc4ccc(O)c5c4C2(CCN3CC2CC2)C1O5 (configuration not stated) [Naltrexone.HCl] | 101 | 100 | 90.5 (inactive) | 99.8 (inactive) |
| CN1CC(C(=O)NC2(C)OC3(O)C4CCCN4C(=O)C(Cc4ccccc4)N3C2=O)C=C2c3cccc4[nH]cc(c34)CC21 (configuration not stated) [Ergotamine] | 97.8 | 108 | 95.3 (inactive) | 106 (inactive) |
| Cc1[nH]c2ccc(Cl)cc2c1C1=CCNCC1.Cl | 99.8 | 93.5 | 107 (inactive) | 120 (inactive) |
| CS(=O)CCCCN=C=S (configuration not stated) [1-isothiocyanato-4-(methylsulfinyl)butane] | 99.7 | 94.9 | 93.7 (inactive) | 89.6 (inactive) |
| COc1ccc(C(=O)OC2CC3CCC(C2)N3C)cc1OC (configuration not stated) [Convolvamine] | 105 | 96.1 | 97.8 (inactive) | 90 (inactive) |
| O=C1C=CC(=O)C=C1 [p-Benzoquinone] | 100 | 99.8 | 93.1 (inactive) | 93.3 (inactive) |
| CN(C)C(=O)Oc1ccc[n+](C)c1.[Br-] [Pyridostigmine bromide] | 103 | 107 | 96.8 (inactive) | 108 (inactive) |
| C=CCN1CCC23c4c5ccc(O)c4OC2C(=NNC(=O)c2ccccc2)CCC3(O)C1C5 (configuration not stated) [Naloxone benzoylhydrazone] | 99.7 | 118 | 101 (inactive) | 93.3 (inactive) |
| CN1CC(CO)C=C2c3cccc4[nH]cc(c34)CC21 (configuration not stated) [Lysergol] | 100 | 106 | 102 (inactive) | 87.6 (inactive) |
| CCN(CCCl)Cc1ccccc1Br.Cl [DSP-4 hydrochloride] | 98.7 | 103 | 92.8 (inactive) | 92.4 (inactive) |
| Cl.NNC(N)=O [Semicarbazide hydrochloride] | 102 | 111 | 89 (inactive) | 108 (inactive) |
| NC(Cc1cc(O)c(O)cc1O)C(=O)O (racemic) [6-Hydroxy-DL-DOPA] | 98.2 | 96.2 | 97 (inactive) | 93.8 (inactive) |
| CC(=O)OC1C(c2ccc(=O)oc2)C2(C)CCC3C(CCC4CC(O)CCC43C)C23OC13 (configuration not stated) [Cinobufagin] | 53.5 | 42.2 | 115 (inactive) | 99.5 (inactive) |
| CCCCCCCCCCCCCCCCOCC(COP(=O)([O-])OCC[N+](C)(C)C)OC(C)=O (configuration not stated) | 96 | 98.3 | 99.6 (inactive) | 102 (inactive) |
| Br.CCCN1CCc2cc(O)cc3c2C1Cc1ccc(O)c(O)c1-3 (stereo not drawn) [R(-)-2,10,11-Trihydroxy-N-propylnoraporphine hydrobromide] | 95.1 | 110 | 89.2 (inactive) | 100 (inactive) |
| Br.COC1CC=C2CCN3CCC4=C(CC(=O)OC4)C23C1 (stereo not drawn) [Dihydro-beta-erythroidine hydrobromide] | 104 | 98.2 | 91.6 (inactive) | 93.8 (inactive) |
| COC1=CC(=O)OC(C=Cc2ccccc2)C1 (racemic) | 104 | 92 | 95.5 (inactive) | 83 (inactive) |
| COc1cc2c3cc1Oc1c(OO)c(OC)cc4c1C(Cc1ccc(cc1)Oc1cc(ccc1O)CC3N(C)CC2)N(C)CC4.O=S(=O)(O)O (configuration not stated) [Oxyacanthine sulfate] | 55.6 | 11.7 | 186 (active) | 148 (active) |
